Several values for one entry are separate records, joined by “and”; a condition that tells them apart may be missing. Equal entries are not always repeated. Inconclusive results are not listed. A number with no mark means an inactive call. Activity calls are given as the source filed them. The call rests on the fitted dose curve; in most records, active means well fitted curve in the direction sought with a large enough effect; inconclusive means small, poorly fitted or top-dose-only effect, or another doubt; inactive means no such curve, though single readings can be large; an effect the other way counts as inactive or inconclusive.

Test [1] can be described thus: Viability qHTS for spleen associated tyrosine kinase inhibitor (SYKi) naive MV4-11 cells (AID 1963823). Further: nearly all actives have a fitted effect of over 40% in size. Put shortly:
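Compounds were dispensed acoustically onto plates, MV4-11 cells (SYKi-naive) added at 500 per well, and plates incubated 72 hr at 37 C. CellTiter-Glo was added and luminescence measured after 10 min.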

The nature of test [2]: Viability qHTS for spleen associated tyrosine kinase inhibitor (SYKi) drug resistant MV4-11 cells (AID 1963824). Further: nearly all actives have a fitted effect of over 35% in size. Put shortly: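 CellTiter-Glo luminescence, read 10 min after reagent addition, reports viability after a 72 hr compound exposure. Cells are an MV4-11 line made resistant to SYK inhibition, seeded at 500 per well onto compound-containing plates.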
Test [3] is described as follows: Quantitative highthroughput screen to assess conditional lethalithy of NOMO1 cells grown in RPMI1640 with untreated serum (RPMI+s) (AID 1963876). Further: nearly all actives have a fitted effect of over 35% in size.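 On Viability: 100% = DMSO wells and 0% = empty wells without cells.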 Put shortly: (§1)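 Each medium arm—HPLM with 10% dialyzed FBS, or RPMI1640 with 5 mM glucose and 10% untreated or dialyzed FBS—was screened against an 11-point, 3-fold compound titration for 48 h at 37 °C, with CellTiter-Glo luminescence as endpoint.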

The nature of test [4]: Quantitative highthroughput screen to assess conditional lethalithy of NOMO1 cells grown in RPMI1640 with dialyzed fetal bovine serum (RPMI+ds) (AID 1963877). Further: nearly all actives have a fitted effect of over 30% in size.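 On Viability: series mostly up to about 46 µM; 100% = DMSO control wells and 0% = empty wells.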 In a few lines: as §1
Test [5] is described as follows: Quantitative highthroughput screen to assess conditional lethalithy of NOMO1 cells grown in Human Plasma-Like Medium with dialyzed fetal bovine serum (HPLM+ds) (AID 1963878). Further: nearly all actives have a fitted effect of over 35% in size.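 On Viability: 100% = DMSO wells and 0% = empty wells on each plate.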 Put shortly: as §1
Test [6] is described as follows: Quantitative highthroughput screen to assess conditional lethalithy of P12 Ichikawa cells grown in Human Plasma-Like Medium with dialyzed fetal bovine serum (HPLM+ds) (AID 1963879). Further: nearly all actives have a fitted effect of over 35% in size. On Viability: series mostly up to about 46 µM. The note with it: Potency: viability. Put shortly: as §1
Test [7] can be described thus: Quantitative highthroughput screen to assess conditional lethalithy of P12 Ichikawa cells grown in RPMI1640 with dialyzed fetal bovine serum (RPMI+ds) (AID 1963880). Further: nearly all actives have a fitted effect of over 35% in size.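 On Viability: 100% = DMSO wells and 0% = empty wells on each plate.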 The note with it: Potency: P12-Ichikawa viability. Put shortly:
as §1

Test [8] can be described thus: Quantitative highthroughput screen to assess conditional lethalithy of P12 Ichikawa cells grown in RPMI1640 with untreated serum (RPMI+s) (AID 1963881). Further: nearly all actives have a fitted effect of over 35% in size.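 On Viability: series mostly up to about 46 µM; 100% = DMSO wells and 0% = empty wells without cells.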 The note with it: Potency: viability. In a few lines: as §1
Test [9] can be described thus: Quantitative highthroughput screen to assess conditional lethalithy of SEM cells grown in Human Plasma-Like Medium with dialyzed fetal bovine serum (HPLM+ds) (AID 1963882). Further: nearly all actives have a fitted effect of over 35% in size. On Viability: series mostly up to about 46 µM. In a few lines:
as §1

Test [10] can be described thus: Quantitative highthroughput screen to assess conditional lethalithy of SEM cells grown in RPMI1640 with unreated serum (RPMI+s) (AID 1963883). Further: nearly all actives have a fitted effect of over 35% in size.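 On Viability: 100% = DMSO wells and 0% = empty wells without cells.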 Put shortly: as §1
Test [11] in a line: Cellular viability qHTS for adrenocortical cancer (ACC) cell line SW-13 (AID 1963989). Further: nearly all actives have a fitted effect of over 65% in size.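 On activity (max response): cells grown in serum-free medium with ITS supplement; on the % scale 0 is the no-effect control and ±100 the full control effect.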 The settings on record: SW-13 ACC cells viability, CellTiter-Glo, 48 h; activity (max response): stronger effect = lower value. Put shortly:
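Here, serum-free SW-13 cultures were dosed up to 46 uM. Following 48 h, ATP-dependent luminescence (CellTiter-Glo) reported viable cells, and logistic modeling produced IC50 values.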

Test [12] can be described thus: Cellular viability qHTS for adrenocortical cancer (ACC) cell line NCI-H295R (AID 1963990). Further: nearly all actives have a fitted effect of over 60% in size. In a few lines:
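Viability of NCI-H295R after 48 h of treatment (final up to 46 uM) measured through cellular ATP luminescence.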

Test [13] can be described thus: Quantitative highthroughput screen to assess conditional lethalithy of SEM cells grown in RPMI1640 with dialyzed fetal bovine serum (RPMI+ds) (AID 1963884). Further: nearly all actives have a fitted effect of over 35% in size.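 On Viability: series mostly up to about 46 µM; 100% = DMSO control wells and 0% = empty wells without cells.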 In a few lines:
as §1
Potency means the concentration at half of the fitted maximal effect.

As to `O=C(Nc1cc(C(F)(F)F)cc(C(F)(F)F)c1)c1cc(Cl)ccc1O`, the Potency in [1] was 651 nM (active) and 934 nM (active); in test [2], 517 nM (active) and 662 nM (active); in [3], 3.32 µM (active); in test [4], 2.96 µM (active); in [5] it was 2.96 µM (active); in test [6], 3.72 µM (active). The Potency is 3.32 µM (active) in test [7]; 2.96 µM (active) in test [8]; 4.18 µM (active) in test [9]; 2.96 µM (active) in test [10]; 355 nM (active) in [11]; 1.12 µM (active) in test [12].
Regarding `COc1cc2nc(N3CCCN(C)CC3)nc(NC3CCN(Cc4ccccc4)CC3)c2cc1OC`, the Potency was 2.35 µM (active) in test [1]; 2.35 µM (active) in test [2]; 8.33 µM (active) in [3]; 5.26 µM (active) in test [4]; 5.26 µM (active) in [5]; 11.8 µM (active) in test [6]. For the same molecule, the Potency in test [7] was 11.8 µM (active); in [8] it was 13.2 µM (active); in test [9] it was 5.26 µM (active); in [10] it was 11.8 µM (active); in test [11], 5620 nM (active); in [12], 8.91 µM (active).
With `COc1cc(C[C@@H](CO)[C@H](CO)Cc2ccc(O)c(OC)c2)ccc1O`, the Potency entry in test [1], in [2], in test [3], in test [4], in test [5] and in test [6] was “inactive” each time. Besides, the Potency result in test [7], in test [8], in test [9], in test [13] and in [12] was “inactive” in each case. Also, the activity (max response) in test [11] was -8.41%.
For `O=C(O)C1CCCN(CCC=C(c2ccccc2)c2ccccc2)C1` (configuration not stated), the Potency entry in [1], in test [2], in test [3], in test [4], in [5] and in test [6] was “inactive” in each case. For the same molecule, the Potency entry in [7], in test [8], in test [9], in test [10], in test [13] and in test [12] was “inactive” throughout.
For `O=C(O)c1cc(=O)[nH]c(=O)[nH]1`, the Potency entry in test [1], in test [2], in [3], in [4], in [5] and in test [6] was “inactive” throughout. For the same molecule, the Potency result in test [7], in [8], in [9] and in test [10] was “inactive” in each case. For the same molecule, in [11], the activity (max response) is -4.98%.
On to `CCCn1c(=O)c2[nH]c(C34CC5CC3C[C@@H](C5)C4)nc2n(CCC)c1=O`, for which the Potency in test [1] was 18.6 µM (active); in test [2], 16.6 µM (active). Also, the Potency entry in test [3], in test [4], in [5], in test [6], in test [7] and in [8] was “inactive” throughout. For the same molecule, the Potency entry in [9] and in [13] was “inactive” in each case. Besides, the activity (max response) in test [11] is -4.88%.
For the molecule `CN1CCC(COc2cnc(-c3cccc(Cn4nc(-c5cccc(C#N)c5)ccc4=O)c3)nc2)CC1`, the Potency in test [1] was 7.42 µM (active) and 8.2 µM (active); in test [2] it was 7.42 µM (active) and 13 µM (active); in test [12], 25.1 µM (active). Further, the Potency entry in [3], in test [4], in test [5], in test [6], in test [7] and in [8] was “inactive” in each case. Also, the Potency result in [9] and in test [10] was “inactive” throughout.
With `OC[C@@H](O)[C@@H](O)[C@H](O)[C@@H](O)CO`, the Potency result in [1], in test [2], in test [3], in [4], in [5] and in test [6] was “inactive” in each case. In addition, the Potency result in [7], in test [8], in test [9], in test [10], in test [13] and in test [12] was “inactive” each time.
In the case of `CNCc1ccc(-c2[nH]c3cc(F)cc4c3c2CCNC4=O)cc1`, the Potency in test [1] was 13 µM (active) and 16.6 µM (active); in [2], 20.6 µM (active) and 14.8 µM (active). Also, the Potency entry in test [3], in test [4], in test [5], in [6], in [7] and in test [8] was “inactive” each time. In addition, the Potency entry in test [9] and in test [13] was “inactive” in each case.
For `CCCCCCCCCCCCCC(=O)N[C@H](CO)[C@H](O)c1ccc([N+](=O)[O-])cc1`, the Potency in [1] is 26.3 µM (active); in [2], 23.5 µM (active); in test [3] it was 2.35 µM (active); in [4] it was 2.64 µM (active); in test [5], 1.66 µM (active); in [6], 3.72 µM (active). Besides, the Potency in test [7] is 2.64 µM (active); in [8] it was 2.35 µM (active); in [9], 1.32 µM (active); in [13], 1.32 µM (active). In addition, the activity (max response) in [11] is 0.392%.
For `COC(=O)N1CC2(CC2)C[C@H](C(=O)NO)[C@H]1C(=O)N1CCN(c2ccccc2)CC1`, the Potency result in test [1], in test [2] and in test [12] was “inactive” in each case. The Potency in [3] was 0.524 µM (active); in test [4], 3.31 µM (active); in test [5] it was 0.295 µM (active); in [6] it was 0.331 µM (active); in [7], 1.05 µM (active); in test [8], 2.34 µM (active). Further, the Potency in test [9] was 1.17 µM (active); in test [13], 0.66 µM (active). The activity (max response) in test [11] was -14.2%.
Regarding `O=C1c2c(O)cc(O)cc2OC(c2ccc(O)c(O)c2)C1O` (configuration not stated), the Potency entry in [1], in test [2], in test [3], in test [4], in [5] and in test [6] was “inactive” each time. The Potency entry in test [7], in [8], in test [9], in test [10], in [13] and in test [12] was “inactive” each time.
Consider `CN(C)Cc1ccc(-c2nc3cccc4c3n2CCNC4=O)cc1`, for which the results for the Potency in [1], in test [2] and in test [12] were 16.6 µM (active), 18.4 µM (active) and 25.1 µM (active), respectively. The Potency result in [3], in test [4], in test [5], in test [6], in test [7] and in test [8] was “inactive” throughout. The Potency result in [9], in test [10] and in test [13] was “inactive” throughout.
Regarding `Cc1cnc(C(=O)O)c[n+]1[O-]`, the Potency entry in [1], in [2], in test [3], in test [4], in test [5] and in test [6] was “inactive” in each case. For the same molecule, the Potency entry in test [7], in [8], in [9] and in [13] was “inactive” throughout. Besides, the activity (max response) in [11] was -15.7%.
For `Cc1cccc(CN2CCN(C(c3ccccc3)c3ccc(Cl)cc3)CC2)c1` (configuration not stated), the Potency in test [1] is 20.9 µM (active); in test [2] it was 11.9 µM (active) and 26.3 µM (active); in [11], 3.26 µM (active) and 28.2 µM (active). In addition, the Potency result in [3], in test [4], in test [5], in test [6], in test [7] and in [8] was “inactive” each time. In addition, the Potency result in test [9] and in [13] was “inactive” in each case.

The record behind these values is PubChem BioAssay (NCATS).
